Experiment [1] concerns the target Rap guanine nucleotide exchange factor 3 (Homo sapiens) (UniProt O95398). The experiment can be described thus: Confirmatory qHTS for antagonist of cAMP-regulated guanine nucleotide exchange factor 3 (EPAC1) (AID 1645880). Note: nearly all actives have a fitted effect of over 55% in size. Note: potency is the fitted concentration of half-maximal effect. The method in brief: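 Nucleotide exchange uses 100 nM EPAC1, 250 nM RAP1B-BODIPY-GDP and 50 uM GDP, with compounds in a concentration-titration series. After 5 min at room temperature, fluorescence (480 nm ex/540 nm em) is read every 5 min for 30 min. Data are normalized to control ATA and DMSO.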
(In general: Quantitative high-throughput screening tests each substance at several concentrations.)

For experiment [2] the target is unchanged. The experiment is described as follows: Confirmatory qHTS for agonist of cAMP-regulated guanine nucleotide exchange factor 3 (EPAC1) (AID 1645881).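 For activation: EPAC1 catalysed release of BODIPY-GDP from Rap1B seen as fluorescence loss; 100% = effect of cAMP agonist control.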 Note: nearly all actives have a fitted effect of over 75% in size. Note: potency is the fitted concentration of half-maximal effect.
Experiment [3] deals with Rap guanine nucleotide exchange factor 4 (Homo sapiens) (UniProt Q8WZA2). The experiment is described as follows: Confirmatory qHTS for agonist of cAMP-regulated guanine nucleotide exchange factor 4 (EPAC2) (AID 1645884). For activation: % is set by controls: 0 for no effect and ±100 for the full control effect.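 Note: nucleotide exchange releases bodipy-GDP from Rap1 and this lowers its fluorescence; nearly all actives have a fitted effect of over 65% in size.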 Note: potency is the fitted concentration of half-maximal effect.
Experiment [4] shares this target. The experiment can be described thus: Confirmatory qHTS for antagonist of cAMP-regulated guanine nucleotide exchange factor 4 (EPAC2) (AID 1645885). For activity change, negative = inhibition: % is set by controls: 0 for no effect and ±100 for the full control effect. Note: nearly all actives have a fitted effect of over 25% in size. Note: potency is the fitted concentration of half-maximal effect.
Experiment [5] has as its target Rap guanine nucleotide exchange factor 3 (Homo sapiens) (UniProt O95398). The experiment is described as follows: Counterscreen qHTS for antagonist of cAMP-regulated guanine nucleotide exchange factor 3 (EPAC1) (AID 1645888). Note: % of control where 0% means no effect. A digest of the protocol: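 Measured: fluorescence of BODIPY-GDP bound to Rap1B, which falls as exchange proceeds. Conditions include 50 uM competing GDP, 5 and 30 min reads, and a later cAMP challenge for antagonist detection.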
A general note: The purpose of a counterscreen is to sort out artefacts and off-target activity.

The nature of experiment [6]: Primary qHTS to identify inhibitors of SARS-CoV-2 cell entry (AID 1645846; calls by dose curve; note: nearly all actives have a fitted effect of over 45% in size; note: potency is the fitted concentration of half-maximal effect). As to conditions: SARS-CoV-2 pseudovirus cell entry assay, luminescence; activity change, negative = inhibition: at 57.1 µM (top of the series) unless noted. The method in brief: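 Data are normalized to wells receiving SARS-CoV-2-S pseudoparticles and those given bald particles. Entry signal was luciferase luminescence in stable hACE2 Expi293F cells, 48 hr post-infection, after 1 hr compound pretreatment.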

Experiment [7] is described as follows: VSVG counterscreen qHTS to identify inhibitors of SARS-CoV-2 cell entry (AID 1645847; calls by dose curve; note: potency is the fitted concentration of half-maximal effect; nearly all actives have a fitted effect of over 65% in size). The method in brief:
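Counterscreen using VSV-G (not spike) pseudotyped MLV particles on ACE2-expressing Expi293F cells after 1 h compound preincubation; infection ran 48 h at 37 °C. Data normalized to VSV-G PP and bald-PP wells.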

Experiment [8] concerns the target Alpha-galactosidase (Coffea arabica) (UniProt Q42656). The experiment is described as follows: Counterscreen for Glucocerebrosidase Inhibitors: qHTS Assay for Coffee Bean alpha-Galactosidase at pH 4.5 (AID 957).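 Note: plate controls were enzyme alone for no effect and no enzyme for full effect.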 A digest of the protocol:
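Coffee bean alpha-galactosidase 2 nM, substrate 4-MU-alpha-Gal 80 uM, pH 4.5 citrate/Tween-20, 20 min RT. Cpd titration 0.7 nM–77 uM. Stop pH 10, fluorescence 365/440 nm; Hill-equation AC50.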

Experiment [9] has the same target. The experiment is described as follows: Counterscreen for Glucocerebrosidase Inhibitors: qHTS Assay for Coffee Bean alpha-Galactosidase at pH 5.9 (AID 998).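 Note: plate controls were uninhibited enzyme for no effect and no-enzyme basal signal for full effect.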 A digest of the protocol:
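Green coffee bean enzyme (2 nM final) was incubated with compounds (0.7 nM–77 uM) and 4-methylumbelliferyl alpha-D-galactopyranoside (80 uM) in citrate buffer pH 5.9, 20 min at room temperature. High-pH stop; fluorescence 365/440 nm; AC50 from Hill fits.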

Experiment [10] in a line: Validation screen for inhibitors of Lassa infection (AID 463096; calls by dose curve; note: % is set by controls: 0 for no effect and ±100 for the full control effect).
The target in experiment [11] is N-terminal Xaa-Pro-Lys N-methyltransferase 1 (Homo sapiens) (UniProt Q9BV86). The experiment can be described thus: Confirmatory qHTS for Inhibitors of N-terminal methyltransferase 1 (NTMT1): MTaseGlo Assay (AID 1645874).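 Note: luminescence from SAH made as NTMT1 methylates SPKRIA peptide using SAM; 0% = DMSO control and -100% = no-enzyme control; nearly all actives have a fitted effect of over 65% in size.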 The method in brief: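 qHTS format: NTMT1 125 nM, SAM 100 uM, peptide SPKRIA 1 uM final; 15 min compound preincubation, 30 min reaction at room temperature. MTase-Glo luminescence.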

Experiment [12] can be described thus: Primary qHTS for inhibitors of nuclear receptor binding SET domain protein 2 (NSD2) in an isogenic RCH-ACV NSD2 p.E1099K mutant (9B) (AID 1645876). Note: potency is the fitted concentration of half-maximal effect; nearly all actives have a fitted effect of over 70% in size.
A short description of experiment [13]: Primary qHTS for inhibitors of nuclear receptor binding SET domain protein 2 (NSD2) in an RCH-ACV wild type WT cells (2C) (AID 1645877). Note: potency is the fitted concentration of half-maximal effect; nearly all actives have a fitted effect of over 70% in size.

26 compounds from PubChem BioAssay (NCATS) can be followed below.

Records with an inconclusive call do not appear. Activity calls are given as the source filed them. Unless noted, calls come from the whole dose curve; as a rule, active = well fitted curve in the direction sought with a large enough effect; inconclusive = small, poorly fitted or top-dose-only effect, or another doubt; inactive = no such curve, though single readings can be large; an effect the other way counts as inactive or inconclusive.

Chain of Rap guanine nucleotide exchange factor 4 (Homo sapiens) (Q8WZA2 whole entry, looked up): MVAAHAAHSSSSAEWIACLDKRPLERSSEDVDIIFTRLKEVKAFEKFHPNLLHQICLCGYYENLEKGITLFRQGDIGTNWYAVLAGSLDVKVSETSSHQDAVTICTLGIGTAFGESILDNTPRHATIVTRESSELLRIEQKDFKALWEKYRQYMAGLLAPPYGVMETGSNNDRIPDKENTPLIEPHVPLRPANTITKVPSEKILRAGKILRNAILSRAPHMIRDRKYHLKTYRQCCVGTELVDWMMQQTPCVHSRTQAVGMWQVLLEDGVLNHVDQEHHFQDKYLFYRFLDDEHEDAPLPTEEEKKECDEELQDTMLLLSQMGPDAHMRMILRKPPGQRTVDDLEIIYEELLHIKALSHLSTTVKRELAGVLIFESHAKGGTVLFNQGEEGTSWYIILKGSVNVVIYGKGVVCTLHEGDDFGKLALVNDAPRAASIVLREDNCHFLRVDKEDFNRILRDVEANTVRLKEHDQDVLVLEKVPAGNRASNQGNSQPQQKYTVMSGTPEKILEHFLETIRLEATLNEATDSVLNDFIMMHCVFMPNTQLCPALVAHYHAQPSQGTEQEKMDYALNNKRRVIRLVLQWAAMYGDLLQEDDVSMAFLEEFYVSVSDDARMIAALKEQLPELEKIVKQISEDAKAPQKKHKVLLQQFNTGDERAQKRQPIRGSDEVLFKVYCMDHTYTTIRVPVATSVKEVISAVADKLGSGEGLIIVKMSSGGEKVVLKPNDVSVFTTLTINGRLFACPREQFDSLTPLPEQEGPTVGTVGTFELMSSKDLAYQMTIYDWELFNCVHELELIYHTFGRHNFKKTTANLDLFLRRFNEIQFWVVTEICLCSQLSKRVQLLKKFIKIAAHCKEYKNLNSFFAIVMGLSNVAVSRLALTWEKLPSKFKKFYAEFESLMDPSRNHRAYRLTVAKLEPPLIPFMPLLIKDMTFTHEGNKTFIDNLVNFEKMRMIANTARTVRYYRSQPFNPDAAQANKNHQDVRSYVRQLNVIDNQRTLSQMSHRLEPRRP
Chain of Rap guanine nucleotide exchange factor 3 (Homo sapiens) (O95398 whole entry, looked up): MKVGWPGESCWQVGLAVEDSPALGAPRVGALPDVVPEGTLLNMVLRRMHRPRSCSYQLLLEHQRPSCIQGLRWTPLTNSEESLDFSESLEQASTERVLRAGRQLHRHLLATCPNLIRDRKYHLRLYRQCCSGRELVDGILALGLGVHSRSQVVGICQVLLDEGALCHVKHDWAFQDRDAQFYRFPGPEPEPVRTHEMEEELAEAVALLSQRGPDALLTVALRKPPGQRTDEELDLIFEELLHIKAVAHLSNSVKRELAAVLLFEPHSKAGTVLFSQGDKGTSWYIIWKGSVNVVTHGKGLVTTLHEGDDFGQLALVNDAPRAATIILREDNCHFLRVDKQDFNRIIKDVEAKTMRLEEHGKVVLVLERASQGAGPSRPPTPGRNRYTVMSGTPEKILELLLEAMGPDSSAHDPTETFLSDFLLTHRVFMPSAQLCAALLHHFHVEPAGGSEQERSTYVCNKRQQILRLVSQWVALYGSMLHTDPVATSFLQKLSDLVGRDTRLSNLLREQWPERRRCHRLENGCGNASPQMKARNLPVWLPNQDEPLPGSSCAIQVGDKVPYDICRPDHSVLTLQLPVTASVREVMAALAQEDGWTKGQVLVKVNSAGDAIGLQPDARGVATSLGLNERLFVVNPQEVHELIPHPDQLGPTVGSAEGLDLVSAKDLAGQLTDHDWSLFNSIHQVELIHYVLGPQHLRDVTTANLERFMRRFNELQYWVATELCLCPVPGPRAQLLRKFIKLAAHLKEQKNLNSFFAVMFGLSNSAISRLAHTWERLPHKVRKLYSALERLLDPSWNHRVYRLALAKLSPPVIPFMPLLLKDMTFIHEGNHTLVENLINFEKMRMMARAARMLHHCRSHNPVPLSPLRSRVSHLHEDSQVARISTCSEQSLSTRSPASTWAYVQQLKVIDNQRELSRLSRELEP
Chain of Alpha-galactosidase (Coffea arabica) (Q42656 whole entry, looked up): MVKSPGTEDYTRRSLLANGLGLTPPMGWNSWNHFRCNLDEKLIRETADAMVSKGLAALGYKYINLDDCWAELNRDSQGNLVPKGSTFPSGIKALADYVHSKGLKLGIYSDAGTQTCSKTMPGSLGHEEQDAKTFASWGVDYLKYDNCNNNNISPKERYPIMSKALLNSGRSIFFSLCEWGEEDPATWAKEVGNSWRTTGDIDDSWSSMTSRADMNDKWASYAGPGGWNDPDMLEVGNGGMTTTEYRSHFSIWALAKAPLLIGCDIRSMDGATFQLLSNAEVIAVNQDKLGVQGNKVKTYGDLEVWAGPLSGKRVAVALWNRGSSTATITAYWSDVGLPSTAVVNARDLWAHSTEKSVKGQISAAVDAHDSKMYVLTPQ
Chain of N-terminal Xaa-Pro-Lys N-methyltransferase 1 (Homo sapiens) (Q9BV86 whole entry, looked up): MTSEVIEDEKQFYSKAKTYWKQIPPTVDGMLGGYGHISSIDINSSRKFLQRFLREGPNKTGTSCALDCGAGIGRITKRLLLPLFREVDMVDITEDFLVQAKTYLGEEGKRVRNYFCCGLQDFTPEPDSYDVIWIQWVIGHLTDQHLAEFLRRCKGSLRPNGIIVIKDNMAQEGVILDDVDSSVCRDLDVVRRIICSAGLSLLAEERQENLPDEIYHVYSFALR

As for `CCOC(=O)C1CCCN(c2ccc([N+](=O)[O-])c3nonc23)C1` (stereo not given), the Potency result in experiment [1] and in experiment [4] was “inactive” throughout. The Potency is 112 µM (active) in [2] and 100 µM (active) in experiment [3].

Take `Cc1ccc(C)c(Cn2c(C(=O)O)c(C=O)c3ccccc32)c1`: the Potency entry in experiment [1] and in [2] was “inactive” in each case. Also, the activation in experiment [3] was 10% [at 17.1 µM, percent relative to cAMP agonist control] (inactive). For the same compound, the activity change, negative = inhibition in experiment [4] is 3.6% [at 12.7 µM] (inactive); in [5], -5.1% [at 30.8 µM] (inactive).

On to `O=C1NC(=O)N(Cc2ccccc2)C(=O)/C1=C/C=C/c1ccco1`, for which the Potency in experiment [1] is 44.7 µM (active). Moreover, the Potency entry in experiment [2] is “inactive”. Further, the activation in [3] was 4.26% [at 17.1 µM, percent relative to cAMP agonist control] (inactive). Besides, the activity change, negative = inhibition is -1.14% [at 12.7 µM] (inactive) in experiment [4] and -0.901% [at 30.8 µM] (inactive) in [5].

`COc1ccc(OCC(=O)N2CCN(CC3CC4C=CC3C4)CC2)cc1` (stereo not given): the Potency entry in experiment [1] and in [2] was “inactive” in each case. In experiment [3], the activation is 6.59% [at 17.1 µM, percent relative to cAMP agonist control] (inactive). The values for the activity change, negative = inhibition in [4] and in experiment [5] were 6.27% [at 12.7 µM] (inactive) and -7.66% [at 30.8 µM] (inactive), respectively.

Regarding `Nc1nc2c(c(=O)[nH]1)N1CN(c3ccc(C(=O)N[C@@H](CCC(=O)O)C(=O)O)cc3)CC1CN2` (stereo not given in full), the activity change, negative = inhibition in experiment [6] is -83.8%. The Potency in [7] is 3.41 µM (active).

Consider `Cc1c[nH]c2nc(Nc3ccc(N4CCN(C)CC4)c(F)c3)nc(-c3cccc(CC#N)c3)c12`, for which the Potency in experiment [6] is 2.51 µM (active).

Turning to `COC1C(OC(=O)c2ccc(C)[nH]2)C(O)C(Oc2ccc3c(O)c(NC(=O)c4ccc(O)c(CC=C(C)C)c4)c(=O)oc3c2Cl)OC1(C)C` (stereo not given), in [1], the Potency was 30.1 µM (active). Besides, the Potency result in experiment [2] and in [3] was “inactive” throughout.

As for `CCCSc1nc2ccccc2c(=O)n1-c1ccccc1OC`, the Potency result in experiment [1], in [2] and in [3] was “inactive” each time. Also, the activity change, negative = inhibition in [4] is 34.1% [at 12.7 µM] (inactive). In addition, the outcome in [5] was inactive.

As for `COc1ccc(N2C(=O)N(c3c(C)cccc3Cl)Cc3cnc(Nc4ccc(C5CCN(C)CC5)cc4OC)nc32)nc1`, in experiment [6], the Potency is 35.5 µM (active).

Consider `COc1ccc([C@@H](O)[C@@H](C)Oc2ccc([C@H]3O[C@H](c4ccc(O[C@H](C)[C@H](O)c5ccc(OC)c(OC)c5)c(OC)c4)[C@H](C)[C@H]3C)cc2OC)cc1OC`, for which the activity change, negative = inhibition in [6] was -95.6%.

Consider `CCC(=C/[C@H](C)C/C=C/C(C)=C/[C@@H](C)C(=O)[C@@H](C)[C@H](O)[C@@H](C)C/C(C)=C/C(=O)O)/C=C/[C@@H]1OC(=O)C=C[C@@H]1C`, for which, in experiment [6], the activity change, negative = inhibition is -94.2%.

In the case of `CC(C)=CCC/C(C)=C/CC/C(C)=C/CSc1ccccc1C(=O)O`, the call in experiment [8] and in [9] was inactive. The Potency entry in experiment [10] is “inactive”. Besides, in experiment [6], the activity change, negative = inhibition was -15.6%.

As to `CCOc1ccc(CN(CCc2ccc3c(c2)OCO3)Cc2cccc(Br)c2)cc1`, the result in experiment [11] was inactive.

Consider `COC[C@@H]1OC(=O)c2coc3c2[C@]1(C)C1=C(C3=O)[C@H]2CC[C@H](O)[C@@]2(C)C[C@@H]1OC(C)=O`, for which the Potency was 0.82 µM (active) in [12] and 0.651 µM (active) in [13].

Regarding `CCc1nc2ccccc2c(=O)n1-c1ccccc1OC`, the Potency result in experiment [1], in experiment [2] and in [3] was “inactive” in each case. Besides, the Potency in experiment [4] is 33.8 µM (active). Moreover, the compound was called inactive in [5].

For the compound `CCOC(=O)[C@]12Cc3cc(Cl)ccc3[C@H]1N(C1CCCCC1)C(=O)c1ccccc12`, the Potency result in experiment [1], in experiment [2], in experiment [3] and in experiment [4] was “inactive” throughout. In addition, in experiment [5], the compound was called inactive.

With `CCOC(=O)[C@]12Cc3cc(N(C)C)ccc3[C@H]1N(Cc1ccccc1)C(=O)c1ccccc12`, the Potency result in experiment [1] and in [2] was “inactive” each time.

On to `COc1ccc(C(SCC(NC(=O)OCc2ccccc2)C(=O)O)c2ccc(OC)cc2)cc1` (stereo not given), for which the Potency entry in experiment [1], in experiment [2], in experiment [3] and in [4] was “inactive” in each case. For the same compound, the compound was classed as inactive in [5].

Turning to `NC[C@H]1O[C@H](O[C@H]2[C@H](O)[C@@H](O[C@H]3O[C@H](CO)[C@@H](O)[C@H](N)[C@H]3O)[C@H](N)C[C@@H]2N)[C@H](N)C[C@@H]1O`, the activity change, negative = inhibition in experiment [6] was -8.09%.

As to `COC(=O)[C@]12CCC(C)(C)C[C@@H]1[C@@H]1C(=O)C=C3[C@]4(C)C=C(C#N)C(=O)C(C)(C)[C@@H]4CC[C@@]3(C)[C@]1(C)CC2`, the Potency in experiment [12] was 0.461 µM (active); in experiment [13], 0.326 µM (active).

In the case of `Cc1c2cnn(CC(=O)N3CCC4(CC3)OCCO4)c(=O)c2c(C)n1Cc1ccc(F)cc1`, the Potency result in experiment [1], in experiment [2], in [3] and in experiment [4] was “inactive” each time. The call in [5] was inactive.

With `Cc1c(NC(=O)c2cc(C(N)=O)nc3cc(F)ccc23)c(C(F)(F)F)nn1Cc1ccc(C#N)cc1`, the activity change, negative = inhibition in experiment [6] was -65.9%.

For `COC(=O)c1cn(Cc2ccc(F)cc2)c2ccccc12`, the Potency entry in [1], in experiment [2], in experiment [3] and in [4] was “inactive” each time. In addition, the call in experiment [5] was inactive.

For the compound `CC(Cc1ccc(O)cc1)NCC(O)c1ccc(O)c(O)c1` (stereo not given), the Potency in experiment [1] is 22.4 µM (active). The Potency entry in experiment [2] is “inactive”. Also, the activation in [3] was -2.87% [at 17.1 µM, percent relative to cAMP agonist control] (inactive). The activity change, negative = inhibition is -0.704% [at 12.7 µM] (inactive) in experiment [4] and 6.78% [at 30.8 µM] (inactive) in [5].

Consider `COC(=O)C1=C(c2cc3ccccc3s2)C[C@@H]2CC[C@H]1N2C(=O)NCc1ccc(C(F)(F)F)cc1`, for which the Potency entry in experiment [1], in [2], in [3] and in experiment [4] was “inactive” in each case.

Regarding `O=C1NC(=S)N(c2ccccc2)C(=O)/C1=C/c1ccco1`, the Potency in [1] was 9.53 µM (active). The Potency result in experiment [2], in experiment [3] and in [4] was “inactive” in each case. For the same compound, the compound was called inactive in [5].
